# From publication PMC5540273 (PLoS ONE, 2017)
# System: CSNK1A1
# Details: concentration: 1 μM, replicates: in singlicate; n = 1
# 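Note: KINOMEscan kinase panel screen.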
row,SMILES,%Inh
1,Cn1ccc2ncnc(Oc3ccc(NC(=O)Nc4cccnc4)c(Cl)c3)c21,8%
2,O=C(c1ccc(-c2cc(-c3c[nH]nc3-c3ccccn3)ccn2)cc1)N1CCCC1 [GW792479],59%
3,Nc1nc(-c2ccc3c(N)n[nH]c3c2)cc(N2CCC[C@@H](C(=O)Nc3ccccc3)C2)n1.O=C(O)C(F)(F)F.O=C(O)C(F)(F)F [GSK2288359],0%
4,Cl.Cl.c1ccc(-c2cc3ccncc3cc2OC2CCNCC2)cc1 [GSK1122999],16%
5,Fc1ccc(-c2ncn(CCCNCc3ccccc3)c2-c2ccncc2)cc1,90.4%
6,CCn1c(-c2ccncc2)nc2cnccc21 [SB-735216],22%
7,C[C@H]1CC[C@@H](C(=O)Nc2ccccc2)CN1c1cc(-c2ccc3c(N)n[nH]c3c2)nc(N)n1 [GSK2283293],0%
8,NC(=O)c1sc(-n2cnc3ccccc32)cc1OCc1ccccc1F [GSK1024306],0%
9,Cl.Cn1ccc(-c2cccc(Nc3ccnc4cc(-c5nccs5)ccc34)c2)n1 [GW525701],0%
10,FC(F)(F)c1cc(Nc2nccc(-c3c(-c4ccc(Cl)cc4)nn4ncccc34)n2)ccc1Cl [GW829351],0%
11,N#Cc1ccc(Oc2ccc(Nc3ncnc4cc[nH]c34)cc2Cl)cc1,2%
12,OCCOCCn1ccc2ncnc(Nc3ccc(Oc4cccc(Cl)c4)c(Cl)c3)c21,0%
13,Fc1cccc(COc2ccc(Nc3ncnc4nn5ccccc5c34)cc2Cl)c1 [GW689066],0%
14,Nc1nc(-c2ccccn2)c(-c2ccnc3ccccc23)s1 [GW548057],89%
15,CCCc1ccc(S(=O)(=O)NC2CCN(c3ccnc(Nc4ccc(OC)cc4)n3)C2)cc1 (centres unmarked) [GSK1379737],0%
16,Cc1ccc(O)cc1Nc1cc(C(F)(F)F)nc2ccc(-c3ccncc3)cc12 [GW630823],4%
17,CNc1nccc(-c2c(-c3ccc(F)cc3)ncn2C2CCN(C)CC2)n1 [SB-222903],95.5%
18,Nc1nc(-c2cccnc2)c(-c2ccnc3ccccc23)s1 [GW684083],1%
19,O=C(Nc1ccccc1)Nc1ccc(Oc2ccc3nccn3n2)cc1,19%
20,CC(C)(C)c1ccc(-n2cnc3c(N)ncnc32)cc1 [SKF-97263],40%
21,Cc1ccc(NC(=O)c2cccc(C#N)c2)cc1-c1ccc(C(=O)Nc2ccncc2)cc1 [GSK1398463],0%
22,Cc1ccc(C)c(NC(=O)NCCNc2ccnc(Nc3ccc(F)cc3)n2)c1 [GSK1379878],11%
23,Nc1nccc2scc(-c3ccc4c(c3)CCN4C(=O)Cc3cc(F)ccc3F)c12 [GSK2587663],0%

# System: CSNK1D
# Details: concentration: 1 μM, replicates: in singlicate; n = 1
row,SMILES,%Inh
1,COc1ccc(NC(=O)Nc2ccc(C)c(-c3ccc(C(=O)Nc4ccncc4)cc3)c2)cc1 [GSK1398475],15%
2,Clc1ccc(-c2cc(-c3c[nH]nc3-c3ccccn3)ccn2)cc1 [GW681251],42%
3,CC(C)(C)OC(=O)NC1CCCN(c2cc(-c3ccc4c(N)n[nH]c4c3)nc(N)n2)C1 (centres unmarked) [GSK2286096],5%
4,CSc1ccc(NC2=C(c3ccccc3Cl)C(=O)NC2=O)cc1 [SB-342411],2%
5,COC(=O)c1cccc(NC(=O)NCCNc2ccnc(Nc3ccc(F)cc3)n2)c1 [GSK1379883],3%
6,Fc1cccc(COc2ccc(Nc3ncnc4sc(-c5ccc[nH]5)cc34)cc2Cl)c1 [GW707818],9%
7,c1ccc(-c2ccc3c(-c4ccnc(Nc5ccc6c(c5)OCCO6)n4)cnn3n2)cc1 [GW818941],8%
8,Fc1cccc(COc2ccc(Nc3ncnc4cc[nH]c34)cc2Cl)c1,0%
9,COc1cc2c(Nc3cccc(NC(=O)c4ccccc4)c3)ncnc2cc1OCCCN1CCOCC1 [GSK223810],60%
10,COc1ccc(NC(=O)c2ccc(-c3cc(-c4nnc(C)o4)ccc3C)cc2)cc1 [GW595885],0%
11,Cl.Fc1ccccc1COc1ccc(Nc2ncnc3ccc(-c4nnc(C(F)(F)F)o4)cc23)cc1Cl [GW424170],5%
12,CNc1nccc(-c2c(-c3ccc(F)cc3)ncn2CCCN2CCOCC2)n1 [SB-222516],8%
13,Cc1cc(N2CCC(NS(=O)(=O)c3ccc(F)cc3)CC2)nc(Nc2cccc(C#N)c2)n1.O=C(O)C(F)(F)F [GSK1653537],27%
14,Cn1ccc2ncnc(Oc3ccc(NC(=O)Nc4cccnc4)c(Cl)c3)c21,0%
15,O=C(c1ccc(-c2cc(-c3c[nH]nc3-c3ccccn3)ccn2)cc1)N1CCCC1 [GW792479],49%
16,Nc1nc(-c2ccc3c(N)n[nH]c3c2)cc(N2CCC[C@@H](C(=O)Nc3ccccc3)C2)n1.O=C(O)C(F)(F)F.O=C(O)C(F)(F)F [GSK2288359],0%
17,Cl.Cl.c1ccc(-c2cc3ccncc3cc2OC2CCNCC2)cc1 [GSK1122999],0%
18,Fc1ccc(-c2ncn(CCCNCc3ccccc3)c2-c2ccncc2)cc1,96.6%

row,SMILES,%Inh
1,CCn1c(-c2ccncc2)nc2cnccc21 [SB-735216],8%
2,C[C@H]1CC[C@@H](C(=O)Nc2ccccc2)CN1c1cc(-c2ccc3c(N)n[nH]c3c2)nc(N)n1 [GSK2283293],0%
3,NC(=O)c1sc(-n2cnc3ccccc32)cc1OCc1ccccc1F [GSK1024306],17%
4,Cl.Cn1ccc(-c2cccc(Nc3ccnc4cc(-c5nccs5)ccc34)c2)n1 [GW525701],12%
5,FC(F)(F)c1cc(Nc2nccc(-c3c(-c4ccc(Cl)cc4)nn4ncccc34)n2)ccc1Cl [GW829351],81%
6,N#Cc1ccc(Oc2ccc(Nc3ncnc4cc[nH]c34)cc2Cl)cc1,5%
7,OCCOCCn1ccc2ncnc(Nc3ccc(Oc4cccc(Cl)c4)c(Cl)c3)c21,0%
8,Fc1cccc(COc2ccc(Nc3ncnc4nn5ccccc5c34)cc2Cl)c1 [GW689066],3%
9,Nc1nc(-c2ccccn2)c(-c2ccnc3ccccc23)s1 [GW548057],83%
10,CCCc1ccc(S(=O)(=O)NC2CCN(c3ccnc(Nc4ccc(OC)cc4)n3)C2)cc1 (centres unmarked) [GSK1379737],14%
11,Cc1ccc(O)cc1Nc1cc(C(F)(F)F)nc2ccc(-c3ccncc3)cc12 [GW630823],15%
12,CNc1nccc(-c2c(-c3ccc(F)cc3)ncn2C2CCN(C)CC2)n1 [SB-222903],94%
13,Nc1nc(-c2cccnc2)c(-c2ccnc3ccccc23)s1 [GW684083],65%
14,O=C(Nc1ccccc1)Nc1ccc(Oc2ccc3nccn3n2)cc1,1%
15,CC(C)(C)c1ccc(-n2cnc3c(N)ncnc32)cc1 [SKF-97263],3%
16,Cc1ccc(NC(=O)c2cccc(C#N)c2)cc1-c1ccc(C(=O)Nc2ccncc2)cc1 [GSK1398463],19%
17,Cc1ccc(C)c(NC(=O)NCCNc2ccnc(Nc3ccc(F)cc3)n2)c1 [GSK1379878],0%
18,Nc1nccc2scc(-c3ccc4c(c3)CCN4C(=O)Cc3cc(F)ccc3F)c12 [GSK2587663],14%
